From PubChem BioAssay AID1159580 (chemical genetic matrix, 2015)
In all, about 5,500 compounds went through this assay and about 2,000 (36%) were called active. Not shown: some 18% with an inconclusive outcome. No stated cut-off is given here; in the data, active means normalized growth mostly below about 0.91 (no sharp cut-off); inconclusive means no clear call, values can overlap the other calls; inactive means mostly above about 0.92. The list shows a part of the results.

Experiment: chemical genetic growth profiling, strain panel (AID 1159580);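 further: tested at 20 µM; growth read once vehicle control cultures reached saturation at 30 °C; 1 = growth at the plate median or of vehicle wells; lower values mean less growth of the strain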
Conditions: S. cerevisiae deletion strains, growth OD

Measured: normalized growth

Oc1ccc2c3c1O[C@H]1c4oc5ccccc5c4C[C@@]4(O)C(C2)N(CC2CC2)CCC314 (stereo partly drawn)
inactive: locus YAL040C, strain CLN3, hits give low values 1.01 | locus YCL061C, strain MRC1 (second series), hits give low values 1 | locus YDR363W, strain ESC2, hits give low values 0.994 | locus YER002W, strain NOP16, hits give low values 0.988 | locus YJR075W, strain HOC1, hits give low values 0.99 | locus YMR307W, strain GAS1, hits give low values 0.988 | locus YNL175C, strain NOP13, hits give low values 1.01 | locus YNL197C, strain WHI3, hits give low values 1.01 | locus YNL224C, strain SQS1, hits give low values 1 | locus YNL322C, strain KRE1, hits give low values 0.993 | locus YOR083W, strain WHI5 (second series), hits give low values 1.01 | locus YPL055C, strain LGE1, hits give low values 0.975

O=S(=O)(Nc1cc(C(F)(F)F)ccc1F)c1cc(C(F)(F)F)ccc1Cl
active: locus YHR030C, strain SLT2, hits give low values 0.644 | locus YLR113W, strain HOG1, hits give low values 0.715 | locus YPL256C, strain CLN2, hits give low values 0.694
inactive: locus YAR019C, strain CDC15, hits give low values 0.942 | locus YBL105C, strain PKC1, hits give low values 0.947 | locus YBR135W, strain CKS1, hits give low values 0.937 | locus YBR136W, strain MEC1, hits give low values 0.943 | locus YBR160W, strain CDC28, hits give low values 0.931 | locus YDL017W, strain CDC7, hits give low values 0.944 | locus YDL028C, strain MPS1, hits give low values 0.941 | locus YDL101C, strain DUN1, hits give low values 0.969 | locus YDL108W, strain KIN28, hits give low values 0.949 | locus YDL132W, strain cdc53, hits give low values 0.945 | locus YDL214C, strain PRR2, hits give low values 0.905 | locus YDR052C, strain DBF4, hits give low values 0.957 | locus YDR054C, strain cdc34, hits give low values 0.94 | locus YDR226W, strain ADK1, hits give low values 0.95 | locus YDR477W, strain SNF1, hits give low values 0.917 | locus YER123W, strain YCK3, hits give low values 0.868 | locus YER133W, strain GLC7, hits give low values 0.923 | locus YFL009W, strain cdc4, hits give low values 0.939 | locus YFL029C, strain CAK1, hits give low values 0.941 | locus YFR003C, strain YPI1, hits give low values 0.946 | locus YFR019W, strain FAB1, hits give low values 0.894 | locus YFR028C, strain CDC14, hits give low values 0.939 | locus YGR040W, strain KSS1, hits give low values 0.905 | locus YGR052W, strain FMP48, hits give low values 0.831 | locus YGR092W, strain DBF2, hits give low values 0.82 | locus YHR079C, strain IRE1, hits give low values 0.824 | locus YHR082C, strain KSP1, hits give low values 0.771 | locus YHR205W, strain SCH9, hits give low values 0.887 | locus YIL147C, strain SLN1, hits give low values 0.95 | locus YJL095W, strain BCK1, hits give low values 0.886 | locus YJL128C, strain PBS2, hits give low values 0.911 | locus YJL157C, strain FAR1, hits give low values 0.904 | locus YJR016C, strain ILV3, hits give low values 0.941 | locus YJR066W, strain TOR1 (second series), hits give low values 0.904 | locus YJR066W, strain TOR1, hits give low values 0.82 | locus YKL048C, strain ELM1, hits give low values 0.852 | locus YKL067W, strain YNK1, hits give low values 0.905 | locus YKL101W, strain HSL1, hits give low values 0.88 | locus YKL193C, strain SDS22, hits give low values 0.938 | locus YKL203C, strain TOR2, hits give low values 0.933 | locus YLR133W, strain CKI1, hits give low values 0.902 | locus YLR403W, strain SFP1, hits give low values 0.902 | locus YML070W, strain DAK1, hits give low values 0.864 | locus YMR001C, strain CDC5, hits give low values 0.943 | locus YMR205C, strain PFK2 (second series), hits give low values 0.925 | locus YMR277W, strain FCP1, hits give low values 0.944 | locus YNL006W, strain LST8, hits give low values 0.936 | locus YNL020C, strain ARK1, hits give low values 0.882 | locus YNL161W, strain CBK1, hits give low values 0.939 | locus YNL183C, strain NPR1, hits give low values 0.808 | locus YNL207W, strain RIO2, hits give low values 0.937 | locus YNL222W, strain SSU72, hits give low values 0.938 | locus YNL307C, strain MCK1 (second series), hits give low values 0.861 | locus YOL078W, strain AVO1, hits give low values 0.935 | locus YOL136C, strain PFK27, hits give low values 0.858 | locus YOR061W, strain CKA2, hits give low values 0.908 | locus YOR119C, strain RIO1, hits give low values 0.951 | locus YOR231W, strain MKK1, hits give low values 0.817 | locus YOR329C, strain SCD5, hits give low values 0.947 | locus YPL031C, strain PHO85, hits give low values 0.881 | locus YPL153C, strain RAD53, hits give low values 0.867 | locus YPL204W, strain HRR25, hits give low values 0.876 | locus YPL209C, strain IPL1, hits give low values 0.935 | locus YPR025C, strain CCL1, hits give low values 0.937 | locus YPR106W, strain ISR1, hits give low values 0.929 | locus YPR111W, strain DBF20, hits give low values 0.925 | strain NNK1, hits give low values 0.934 | strain TSCII, hits give low values 0.941
